Measurements from paper PMC12864922, “TDP-43 directly inhibits mRNA accumulation in neurites through modulation of mRNA stability”.
Over roughly 9,900 sequences, “r (bound/input frequency ratio)” has its median near 0.7; the highest 2% begin near 6.5. Only a selection was taken, and the highest values are over-represented in it overall.

B1: ENSMUSG00000090935.723|Synj2bp (ssRNA)
RNA: GGGAGUUCUACAGUCCGACGAUCGCUUCGAUAUCCGCAUGCUAAACAUUGUUUUAUUCCUAGGUGCUCAGGACAGACUGAUCAACCUCCAGUAACAUAUGUGGUUAGUAAGUGCUUCAGCUUGUGUAGCCAUUAAUAACCAAGUCAUAGGAUUGUGAAUCUAAAAUACUCCUGGGUAAAAUUUGUAUUAGAAUGGAAAAAAAAAUGAGGGUCAGAAAGGUGAGCUAACUUCAAGUUAGAUACUCCCCUCUAUUUUGGUCUCAAAUUUGUUUUAGUGUGUCCACAACAUGAAAACAUACAAAAACUCUUGCGGUCGCACUAGUGUGGAAUUCUCGGGUGUCAAGG
B2: ENSMUSG00000058297.523|Spock2 (ssRNA)
RNA: GGGAGUUCUACAGUCCGACGAUCGCUUCGAUAUCCGCAUGCUAUGGGUGGGCACAGGUCUGCCUUGCUCCAGCCCCCUCCCUUGGUUUCUGUUGGUACCCAUUUGGCUUUUAUCUGCUUUCUGCUUCACCACUAAGUGCGUAGGUGGGGUCUUUUGAUAUCGGCUCCCCAAAGCCCAAGCCCACAGCCCUAGGAGAGAACCAGGGGCCCAUCUUUGACACCUGGGCCAUCACGAGCCCUCCCGCCUGCAGUUGUCCUAGGGAAAGACCUGGGGGUGCAAAAGGAGAUUCAAGACAUCCGUACCCUCUUGCGGUCGCACUAGUGUGGAAUUCUCGGGUGUCAAGG
B3: ENSMUSG00000004113.207|Cacna1b|52:56;242:246 (ssRNA)
RNA: GGGAGUUCUACAGUCCGACGAUCGCUUCGAUAUCCGCAUGCUAAGGAAGCAUCGGGUGGAUUGGGUGGGAGCUGCUCAGAGCAGCACGGGGGCUACACACUUAGGGACAUUGACAGUGUCCAUCAGCAUGUCAGAGAAGCAGCUGUAGUGCCCGUGUUUCUCCCUGAGUCAUGGGUUCUGAAGAAGCCAGAGCGGCACAAUGCGUGCUUGCAUGAGGCACUUUCAGCCUUUUUAAAUCUGACUCUCAGGGAUGGGAUGCCUGCCAAGUAGGGUGUAAUCUCUGUACACAUUUUAAAACAACAACUCUUGCGGUCGCACUAGUGUGGAAUUCUCGGGUGUCAAGG
B4: ENSMUSG00000032194.344|Kank2 (ssRNA)
RNA: GGGAGUUCUACAGUCCGACGAUCGCUUCGAUAUCCGCAUGCUAAACACCCACCAGUCUCUCCUCUCCUUCCCGCUAUACUCCAGUUUUCUUUCUACUCUGUGACCACGGUACAUCCAUGAAGACAGUGUUACACGUAAAUGAAGUAUUCUUUUCUUGUAAUCAUAUUUUAGAAAGUAAAAGGACUUAAUAAAGCUACAAAUAAAAACAUUGCCUCGUGUCUGUUUGUUCUCCUUCUUUUUAGGCUAGCCUUGAACUCCUGAUCCUCCUGCCUUCCAUCUCCCAAGUGCUGGGAUGACAGGCACCUCUUGCGGUCGCACUAGUGUGGAAUUCUCGGGUGUCAAGG
B5: ENSMUSG00000004113.341|Cacna1b|1:8;11:16 (ssRNA)
RNA: GGGAGUUCUACAGUCCGACGAUCGCUUCGAUAUCCGCAUGCUACACACACAAGCACACAUCAGCAAGUGGCUAUUGUCAACCAUAGGGCUAUGCAACAAAAGACACAUUACUAGAAACAAAACACAAGACCACCACUUGGUCUAGGGUUUCAGCAUGAUUGUGACCAAACCUUUUAUAGAAUUUCCUUAUACAAAGGCACAAUACCCUGAAACUUUAACAGAGUAUUUUAUUCCAGUAGGGUAAAAUUAAACGGGACUCUUGGACUGCGCAUGUGACUGCACCCACGUUGCAACAGAGAAGGACUCUUGCGGUCGCACUAGUGUGGAAUUCUCGGGUGUCAAGG
B6: ENSMUSG00000061578.75|Ksr2 (ssRNA)
RNA: GGGAGUUCUACAGUCCGACGAUCGCUUCGAUAUCCGCAUGCUAAUGGAACCAGAAACAAUACACCUGCUCCGUUGUCAAGGCUUCUAGGCCAAGGUCAGGGUAGGGAGGUGGGGUGGGUUAAACUUGCAAACAUCUGAUUUUAGAGGUCCCAUUCCAAGAUGGAAGUCACCGGUUGCCGCUGAGCACACAAUUCUGAAGGACAGUAGGCAGUCCUGCAGGUCUUUUUUAGCACAGGGCCUCUCUGGGGACCAGUCCCUGGCCUUCACCCUUCUCCCAUUUUGUAAGAACACUGUUCUAACUCACUCUUGCGGUCGCACUAGUGUGGAAUUCUCGGGUGUCAAGG
B7: ENSMUSG00000034801.114|Sos2 (ssRNA)
RNA: GGGAGUUCUACAGUCCGACGAUCGCUUCGAUAUCCGCAUGCUACCCCAGGUGAUCAGCAGCAUUGCUUCCUCGGCUCCCCAGUGCUGCCCUAGGCCAGUAUAAAGACUCUGUAUUGCACUGUAGACUCUGCUAGCAGACGGCACUGAGAGGAGCCAGCGCUCGAGGGCGUUCUCACGCCUGACUGAUAGAUACCUUUUUAGGGUGAUGAACUUACACAGAUGCAGAAGAUAUGGGGUGGUGGUCCUGGGUUUUAACCCUCUGACCGUCUUCUAGCUUCUAAUUUUGUUUGGUUUUUACAUCUACUCUUGCGGUCGCACUAGUGUGGAAUUCUCGGGUGUCAAGG
B8: ENSMUSG00000061578.1547|Ksr2|98:102 (ssRNA)
RNA: GGGAGUUCUACAGUCCGACGAUCGCUUCGAUAUCCGCAUGCUAUUUAUAAAGUUUUCUACACUUCUCAAAAAAAAAAAUAUUUCUAACCUUGGCUGUUGGACAGUCUGUGAGCCUGUGAGCCGGCAAGCCUGUUGUUUCUACACAUUAGUGCAAUGUUAGUGAGAAUCCAGUGUCUGAGUUAUUAAUGCCAAUAAAGAAUUUGAGAAUUACUGCAUCCGCUGCUGUCACUCCAGGUCAGAACUCUGCUGUUGUCUGUUGGAUGGAAGGAAGCUCCAGAGUGAGGAACAAUGGUUGCUAACUGCCUCUUGCGGUCGCACUAGUGUGGAAUUCUCGGGUGUCAAGG

molecular target: TDP-43 (Homo sapiens, UniProt Q13148 1-414); test: RNA Bind-n-Seq with designed 260-mer pool; 25 mM Tris-HCl, 150 mM KCl, 3 mM MgCl2, BSA (printed 500 mg/mL), 20 units/mL SUPERase IN; pH not stated; 500 nM RNA pool, 1 h, 4 C; TDP-43 5, 50, 500 nM; high values mean tight binding; settings: protein: recombinant; tags: SBP (GST cleaved off with PreScission; pGEX-GST-SBP)
Sequence (Q13148 whole entry): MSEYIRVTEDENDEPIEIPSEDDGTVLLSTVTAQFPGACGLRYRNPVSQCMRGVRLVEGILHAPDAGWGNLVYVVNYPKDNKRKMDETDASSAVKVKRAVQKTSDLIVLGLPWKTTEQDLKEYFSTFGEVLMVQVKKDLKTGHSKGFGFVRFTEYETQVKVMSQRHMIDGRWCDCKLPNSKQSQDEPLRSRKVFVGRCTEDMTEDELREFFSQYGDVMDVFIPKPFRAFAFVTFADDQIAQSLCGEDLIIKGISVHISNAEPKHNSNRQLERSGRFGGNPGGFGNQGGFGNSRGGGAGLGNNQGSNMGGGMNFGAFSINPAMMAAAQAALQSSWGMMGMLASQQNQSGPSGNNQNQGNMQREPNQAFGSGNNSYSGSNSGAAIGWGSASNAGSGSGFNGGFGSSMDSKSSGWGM
Procedure, shortened: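 Streptavidin beads captured recombinant SBP-tagged TDP-43 at 5, 50 or 500 nM, and the beads were incubated for 1 h at 4 °C with 500 nM of an in vitro-transcribed pool of 260-nt 3′ UTR oligos in 25 mM Tris-HCl, 150 mM KCl, 3 mM MgCl2, BSA and SUPERase IN. After washing, bound RNA was eluted with biotin, reverse transcribed, PCR-amplified and sequenced. Binding is reported as R, the mapped-read-normalized abundance of each oligo in the bound sample divided by its abundance in the input. Two independent protein batches served as duplicates.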

Binder	binding signal
B1	0.199 R (bound/input frequency ratio)
B2	0.928 R (bound/input frequency ratio)
B3	0.888 R (bound/input frequency ratio)
B4	0.585 R (bound/input frequency ratio)
B5	0.234 R (bound/input frequency ratio)
B6	0.151 R (bound/input frequency ratio)
B7	0.44 R (bound/input frequency ratio)
B8	0.38 R (bound/input frequency ratio)
